Values without a mark were called inactive. Calls of active or inactive are those of the source.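 The calls were made as follows: active = EC50 at or below 10 µM; inactive = EC50 above 10 µM.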
assay: fluorescence interference artefacts, compound only, dose response, artefact control for cardiac thin filament activator project, biochemical, no RTF in test wells (AID 504697); settings: compound-only fluorescence in RTF assay buffer with Ca2+ (no RTF in test wells), artifact counterscreen;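 also: emission near 535 nm under roughly 485 nm excitation as for IANBD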

Question: With `Cc1nnc(SCC(=O)NC(C)(C)C)n1C1CCCCC1` as the compound, how does the EC50 read?
Answer: > 71.5 µM

Question: For `CN1CCS/C1=C/C=C1\SC(=S)N(CC(=O)O)C1=O`, which EC50 is on record?
Answer: 2.28 µM (active)

Question: For `Fc1ccc(-c2nnc(-c3ccc(Cl)cc3Cl)o2)cc1`, which EC50 is on record?
Answer: > 71.5 µM

Question: With `N#C/C(=C\c1ccc(-c2ccc(F)cc2)o1)C(=O)Nc1nc(-c2cccs2)cs1` as the compound, how does the EC50 read?
Answer: > 71.5 µM

Question: Which EC50 does the source give for `C[C@@H](C(=O)N1CCNCC1)n1cc(CCCN=C(N)N)nn1` here?
Answer: > 71.5 µM

Question: With `CN(Cc1ccccc1)C(=O)c1[nH]cnc1C(=O)NCc1ccccc1` as the compound, how does the EC50 read?
Answer: > 71.6 µM

Question: Which EC50 does the source give for `COc1ccccc1C(=O)Oc1ccc2c(c1)O/C(=C\c1ccncc1)C2=O` here?
Answer: 30.9 µM

Question: Which EC50 does the source give for `Cn1nc(NC(=O)C2CCC2C(=O)O)c2c(F)cccc21` (configuration not stated) here?
Answer: > 71.5 µM

Question: For `COc1ccc(S(=O)(=O)N2CN(Cc3ccco3)c3nc4ccccc4nc32)cc1`, which EC50 is on record?
Answer: > 71.5 µM

Question: For `Cc1cccc(/C=N/n2c(-c3ccncc3)n[nH]c2=S)c1`, which EC50 is on record?
Answer: > 71.5 µM

Question: Which EC50 does the source give for `CC(C)(C)C(=O)/C=c1\s/c(=C\c2ccc(-c3ccc([N+](=O)[O-])cc3)o2)c(=O)n1CC(=O)NC(N)=O` here?
Answer: 1.72 µM (active)

Question: Which EC50 does the source give for `CC1(C)CC(=O)C(C=Nc2cc(C(=O)c3ccccc3)ccc2N)=C(O)C1` here?
Answer: > 71.5 µM

Question: With `CC(=O)Nc1ccc(N=Cc2nc(-c3ccc(C)cc3)oc2O)cc1` as the compound, how does the EC50 read?
Answer: 20 µM

Question: Which EC50 does the source give for `CCn1cc(C(=O)NCCC(=O)NCCO)c(=O)c2cc3c(cc21)OCO3` here?
Answer: > 71.4 µM

Question: Which EC50 does the source give for `O=C(O)c1ccccc1CSc1nnnn1-c1ccccc1` here?
Answer: > 71.5 µM

Question: For `CC1(C)CC(=O)C=C(Nc2ccccc2N)C1`, which EC50 is on record?
Answer: > 71.5 µM

Question: With `CCN1C(=O)/C(=C/C=C2/SCCN2C)SC1=S` as the compound, how does the EC50 read?
Answer: 2.63 µM (active)

Question: With `CC(=O)/C(C=Nc1noc(C)c1Br)=C(\C)O` as the compound, how does the EC50 read?
Answer: > 71.6 µM

Question: Which EC50 does the source give for `Cc1ccc(/C=C2\Oc3c(ccc(O)c3CN3CCN(CCO)CC3)C2=O)cc1` here?
Answer: 34.2 µM

Question: Which EC50 does the source give for `CCN(CC)c1ccc(/C=c2\sc3nnc(-c4ccccc4Cl)n3c2=O)cc1` here?
Answer: 0.644 µM (active)

Question: With `CC1=CC(=C(C#N)c2nc3ccccc3s2)C=C(C)N1c1ccc(F)cc1` as the compound, how does the EC50 read?
Answer: 22.2 µM

Question: Which EC50 does the source give for `Cn1nc(-c2ccccc2)c(C(=O)Nc2ccc(C(F)(F)F)cc2)c1Cl` here?
Answer: > 71.5 µM

Question: With `CN(CC(=O)NCc1ccco1)S(=O)(=O)c1cccc2cccnc12` as the compound, how does the EC50 read?
Answer: > 71.5 µM

Question: With `CCN(CC(=O)Nc1ccccc1C(F)(F)F)C(=O)c1ccc(-n2nc(C)c(CCC(=O)OC)c2C)cc1` as the compound, how does the EC50 read?
Answer: > 71.5 µM

Question: With `S=C(Nc1ccc(N2CCOCC2)cc1)Nc1ccc2nc(-c3ccco3)c(-c3ccco3)nc2c1` as the compound, how does the EC50 read?
Answer: 11.4 µM

Question: For `COC(=O)c1ccc(S(=O)(=O)N2CCC(O)CC2)n1C`, which EC50 is on record?
Answer: > 71.4 µM

Question: For `COc1ncnc2c1N=C1CC(C)(C)CC(N)=C1S2`, which EC50 is on record?
Answer: 23.5 µM

Question: With `Cc1ccc(/C=C2/SC(=O)NC2=S)o1` as the compound, how does the EC50 read?
Answer: > 23.8 µM

Question: With `CC1CN(c2ccc(NS(=O)(=O)c3ccccc3)cc2C(=O)O)CC(C)O1` (configuration not stated) as the compound, how does the EC50 read?
Answer: > 71.5 µM

Question: Which EC50 does the source give for `CCn1c(=O)c(C(=O)CN2CCCc3ccccc32)c(N)n(Cc2ccccc2)c1=O` here?
Answer: 62.2 µM

Question: Which EC50 does the source give for `Cc1ccc[n+](-c2nc([O-])sc2C=O)c1` here?
Answer: 5.53 µM (active)

Question: Which EC50 does the source give for `CC(=O)Oc1ccc(N2C(=O)C3C(C2=O)C(C(=O)c2ccc(Cl)cc2)N2CCCC32)cc1` (configuration not stated) here?
Answer: 58.7 µM

Question: For `CN(C)c1ccc(N=Cc2nc(-c3ccccc3)oc2O)cc1`, which EC50 is on record?
Answer: 6.84 µM (active)

Question: For `CN1C(=O)/C(=C/C=C2\SCCN2C)OC1=S`, which EC50 is on record?
Answer: 15.9 µM

Question: With `CN1c2ccccc2C(O)=C(C(=S)Nc2ccc(F)c(Cl)c2)S1(=O)=O` as the compound, how does the EC50 read?
Answer: > 71.5 µM

Question: For `COc1ccc(C(=O)/C=C/c2cn(CC(O)CN3CCN(C)CC3)c3ccccc23)cc1OC` (configuration not stated), which EC50 is on record?
Answer: 25.7 µM

Question: For `Cc1cc(C)c2nc(NC(=O)C3CCCO3)sc2c1` (configuration not stated), which EC50 is on record?
Answer: > 71.5 µM
